{
  "source": "the supplement of paper PMC6411743",
  "note": "± gives the standard deviation of the averaged measurements. Of roughly 6,500 targets only a part is listed; those with the largest changes were picked by preference.",
  "data": [
    {"compound": "Nc1ncnc2c1ncn2[C@@H]1O[C@H](COP(=O)(O)OP(=O)(O)OP(=O)(O)O)[C@@H](O)[C@H]1O [adenosine triphosphate]", "assay": "NP40-soluble protein abundance relative to vehicle (solubility fold change) (ratio); higher = more soluble protein in presence of ATP", "conditions": "concentration: 6mM", "how_it_was_run": "(§1)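 Jurkat crude lysate prepared with a Dounce homogeniser was treated at eight concentrations spanning 0.1 to 10 mM, 10 min at room temperature then 3 min at 37 °C. Solubilisation with 0.8% NP40 and benzonase and ultracentrifugation preceded TMT labelling of the supernatant for LC-MS/MS. Fold change against the detergent-processed vehicle was determined per replicate from vsn-normalised intensities, across three independent experiments.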", "values": [
      {"target": "ARGLU1 (UniProt Q9NWB6)", "NP40-soluble protein abundance": "2.27 ± 0.22"},
      {"target": "UniProt Q9NVR5", "NP40-soluble protein abundance": "1.04 ± 0.065"},
      {"target": "MRPL16 (UniProt Q9NX20)", "NP40-soluble protein abundance": "1.11 ± 0.38"},
      {"target": "ZNF48 (UniProt Q96MX3)", "NP40-soluble protein abundance": "1.31 ± 0.15"},
      {"target": "UniProt Q8WX93|Q8WX93-3|Q8WX93-4|Q8WX93-5|Q8WX93-8", "NP40-soluble protein abundance": "0.97 ± 0.042"},
      {"target": "UniProt Q9H6R4|Q9H6R4-4|A0A0A0MRW6|Q9H6R4-2", "sequence (Q9H6R4 whole entry, one chain of several)": "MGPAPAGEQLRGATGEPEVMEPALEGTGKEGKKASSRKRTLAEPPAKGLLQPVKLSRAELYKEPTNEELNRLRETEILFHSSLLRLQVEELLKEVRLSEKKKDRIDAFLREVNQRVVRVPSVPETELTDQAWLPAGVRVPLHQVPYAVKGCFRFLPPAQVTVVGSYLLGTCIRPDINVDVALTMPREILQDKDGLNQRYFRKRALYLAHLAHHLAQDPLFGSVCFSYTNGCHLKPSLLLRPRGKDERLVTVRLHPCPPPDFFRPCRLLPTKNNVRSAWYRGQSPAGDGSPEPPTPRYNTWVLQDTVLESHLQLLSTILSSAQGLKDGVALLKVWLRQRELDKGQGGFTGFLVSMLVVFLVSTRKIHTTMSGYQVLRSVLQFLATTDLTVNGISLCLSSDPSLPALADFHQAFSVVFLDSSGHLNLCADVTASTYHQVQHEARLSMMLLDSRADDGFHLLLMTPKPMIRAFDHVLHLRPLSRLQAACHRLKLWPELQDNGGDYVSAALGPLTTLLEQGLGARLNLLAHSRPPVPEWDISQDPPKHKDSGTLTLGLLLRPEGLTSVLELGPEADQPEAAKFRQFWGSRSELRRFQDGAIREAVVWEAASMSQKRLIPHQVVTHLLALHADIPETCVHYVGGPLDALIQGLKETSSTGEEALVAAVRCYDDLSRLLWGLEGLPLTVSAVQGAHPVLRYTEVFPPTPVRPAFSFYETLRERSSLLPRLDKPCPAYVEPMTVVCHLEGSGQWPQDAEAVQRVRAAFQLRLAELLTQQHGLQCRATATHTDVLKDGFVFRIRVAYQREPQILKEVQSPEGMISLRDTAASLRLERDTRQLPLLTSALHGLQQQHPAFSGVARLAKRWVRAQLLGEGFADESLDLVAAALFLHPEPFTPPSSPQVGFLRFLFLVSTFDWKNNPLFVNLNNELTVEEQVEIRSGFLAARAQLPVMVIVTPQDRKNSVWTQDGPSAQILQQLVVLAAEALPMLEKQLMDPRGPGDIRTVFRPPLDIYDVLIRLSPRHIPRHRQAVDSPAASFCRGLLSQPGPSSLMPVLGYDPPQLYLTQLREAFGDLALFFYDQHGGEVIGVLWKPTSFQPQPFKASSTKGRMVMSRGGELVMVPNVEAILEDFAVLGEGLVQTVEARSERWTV", "NP40-soluble protein abundance": "1.31 ± 0.041"},
      {"target": "LUC7L (UniProt Q9NQ29)", "NP40-soluble protein abundance": "3.28 ± 0.17"},
      {"target": "EIF2AK4 (UniProt Q9P2K8)", "NP40-soluble protein abundance": "0.967 ± 0.073"},
      {"target": "UniProt Q9NUQ7|D6RA67", "sequence (Q9NUQ7 whole entry, one chain of several)": "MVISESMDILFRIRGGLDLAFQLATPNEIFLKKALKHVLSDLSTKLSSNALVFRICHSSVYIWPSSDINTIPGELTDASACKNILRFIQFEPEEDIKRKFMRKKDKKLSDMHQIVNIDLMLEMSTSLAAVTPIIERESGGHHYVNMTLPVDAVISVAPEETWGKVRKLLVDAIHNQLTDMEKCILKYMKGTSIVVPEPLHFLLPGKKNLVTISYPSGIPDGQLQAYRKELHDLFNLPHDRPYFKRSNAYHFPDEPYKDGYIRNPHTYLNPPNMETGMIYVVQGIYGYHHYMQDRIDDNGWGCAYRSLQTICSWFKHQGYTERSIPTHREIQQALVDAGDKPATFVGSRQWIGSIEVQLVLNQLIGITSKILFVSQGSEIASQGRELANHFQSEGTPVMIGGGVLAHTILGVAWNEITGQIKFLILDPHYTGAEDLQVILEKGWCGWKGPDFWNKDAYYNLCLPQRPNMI", "NP40-soluble protein abundance": "0.95 ± 0.18"},
      {"target": "UniProt Q9UEY8|Q9UEY8-2", "sequence (Q9UEY8 whole entry)": "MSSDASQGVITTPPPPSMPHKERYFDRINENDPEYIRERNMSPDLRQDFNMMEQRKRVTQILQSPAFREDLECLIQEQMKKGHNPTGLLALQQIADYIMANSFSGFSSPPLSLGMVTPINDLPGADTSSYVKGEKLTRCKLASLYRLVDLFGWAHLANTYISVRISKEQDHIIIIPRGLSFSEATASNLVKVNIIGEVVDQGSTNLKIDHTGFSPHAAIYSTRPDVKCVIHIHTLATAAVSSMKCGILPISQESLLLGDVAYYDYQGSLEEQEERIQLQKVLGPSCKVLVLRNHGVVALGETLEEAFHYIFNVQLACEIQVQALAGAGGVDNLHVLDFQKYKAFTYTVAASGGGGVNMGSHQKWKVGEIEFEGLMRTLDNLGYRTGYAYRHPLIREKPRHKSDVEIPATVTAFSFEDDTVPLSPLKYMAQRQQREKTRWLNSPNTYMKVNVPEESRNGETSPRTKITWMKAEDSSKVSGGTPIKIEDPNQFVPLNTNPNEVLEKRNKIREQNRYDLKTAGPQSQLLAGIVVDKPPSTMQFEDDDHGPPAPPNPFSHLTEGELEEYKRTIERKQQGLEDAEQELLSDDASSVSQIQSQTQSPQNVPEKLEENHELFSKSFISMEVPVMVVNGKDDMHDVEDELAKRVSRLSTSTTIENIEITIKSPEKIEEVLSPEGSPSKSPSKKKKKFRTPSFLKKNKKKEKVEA", "NP40-soluble protein abundance": "1.02 ± 0.035"},
      {"target": "PNPLA2 (UniProt Q96AD5)", "NP40-soluble protein abundance": "0.927 ± 0.12"},
      {"target": "PECR (UniProt Q9BY49)", "NP40-soluble protein abundance": "0.984 ± 0.076"},
      {"target": "SENP8 (UniProt Q96LD8)", "NP40-soluble protein abundance": "0.922 ± 0.035"},
      {"target": "UniProt Q9BWW4|Q9BWW4-2|Q9BWW4-3", "NP40-soluble protein abundance": "0.999 ± 0.12"},
      {"target": "ARMC1 (UniProt Q9NVT9)", "NP40-soluble protein abundance": "0.866 ± 0.063"},
      {"target": "DDX23 (UniProt Q9BUQ8)", "NP40-soluble protein abundance": "1.52 ± 0.21"},
      {"target": "UniProt Q9H0S4|Q9H0S4-2", "NP40-soluble protein abundance": "1.5 ± 0.09"},
      {"target": "PGAM5 (UniProt Q96HS1)", "NP40-soluble protein abundance": "1.48 ± 0.16"},
      {"target": "UniProt Q9NUL5", "NP40-soluble protein abundance": "0.921 ± 0.057"},
      {"target": "RDH14 (UniProt Q9HBH5)", "sequence (Q9HBH5 whole entry)": "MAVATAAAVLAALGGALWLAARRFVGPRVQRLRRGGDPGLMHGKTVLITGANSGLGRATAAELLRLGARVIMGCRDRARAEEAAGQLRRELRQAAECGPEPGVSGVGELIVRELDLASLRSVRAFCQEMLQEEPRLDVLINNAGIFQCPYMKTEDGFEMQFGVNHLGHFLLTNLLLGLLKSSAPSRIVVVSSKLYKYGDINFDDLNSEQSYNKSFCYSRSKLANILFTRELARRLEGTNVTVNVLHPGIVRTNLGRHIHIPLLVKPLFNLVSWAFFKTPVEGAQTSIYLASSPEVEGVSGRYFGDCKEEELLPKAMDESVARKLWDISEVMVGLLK", "NP40-soluble protein abundance": "0.998 ± 0.056"},
      {"target": "UniProt Q9UG63|Q9UG63-2", "NP40-soluble protein abundance": "1.67 ± 0.095"},
      {"target": "MECR (UniProt Q9BV79)", "NP40-soluble protein abundance": "0.957 ± 0.054"},
      {"target": "UniProt Q9BTT6", "sequence (Q9BTT6 whole entry)": "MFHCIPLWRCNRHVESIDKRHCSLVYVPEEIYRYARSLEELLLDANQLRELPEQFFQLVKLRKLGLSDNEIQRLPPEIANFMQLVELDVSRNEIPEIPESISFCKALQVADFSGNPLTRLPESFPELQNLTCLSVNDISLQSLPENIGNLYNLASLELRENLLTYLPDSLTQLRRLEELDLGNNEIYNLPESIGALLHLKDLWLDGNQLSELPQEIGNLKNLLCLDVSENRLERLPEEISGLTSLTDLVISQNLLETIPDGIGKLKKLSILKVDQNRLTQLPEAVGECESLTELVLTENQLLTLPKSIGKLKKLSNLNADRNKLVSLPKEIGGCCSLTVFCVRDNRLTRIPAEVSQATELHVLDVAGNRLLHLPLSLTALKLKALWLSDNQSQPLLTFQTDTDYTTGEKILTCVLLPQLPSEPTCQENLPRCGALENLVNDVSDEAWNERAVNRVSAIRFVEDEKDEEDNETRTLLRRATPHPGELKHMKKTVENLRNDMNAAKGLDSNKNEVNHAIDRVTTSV", "NP40-soluble protein abundance": "0.967 ± 0.092"},
      {"target": "CCDC124 (UniProt Q96CT7)", "NP40-soluble protein abundance": "1.56 ± 0.2"},
      {"target": "FUT8 (UniProt Q9BYC5)", "sequence (Q9BYC5 whole entry)": "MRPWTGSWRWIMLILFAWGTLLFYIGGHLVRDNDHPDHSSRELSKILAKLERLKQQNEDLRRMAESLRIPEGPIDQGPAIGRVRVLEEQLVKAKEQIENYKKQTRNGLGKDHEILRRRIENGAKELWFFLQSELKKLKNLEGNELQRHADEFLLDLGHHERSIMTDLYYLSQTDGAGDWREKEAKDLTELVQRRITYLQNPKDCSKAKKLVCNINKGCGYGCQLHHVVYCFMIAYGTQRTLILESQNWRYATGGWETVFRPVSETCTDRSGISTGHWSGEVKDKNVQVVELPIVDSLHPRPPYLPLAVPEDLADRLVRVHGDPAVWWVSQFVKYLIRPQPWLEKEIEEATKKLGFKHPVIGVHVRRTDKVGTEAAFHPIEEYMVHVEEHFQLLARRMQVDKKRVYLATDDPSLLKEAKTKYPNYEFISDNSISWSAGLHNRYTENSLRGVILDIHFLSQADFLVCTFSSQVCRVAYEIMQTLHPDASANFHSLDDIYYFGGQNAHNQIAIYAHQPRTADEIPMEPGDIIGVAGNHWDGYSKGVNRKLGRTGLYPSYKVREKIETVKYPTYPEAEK", "NP40-soluble protein abundance": "0.9889 ± 0.0069"},
      {"target": "TDP1 (UniProt Q9NUW8)", "sequence (Q9NUW8 whole entry)": "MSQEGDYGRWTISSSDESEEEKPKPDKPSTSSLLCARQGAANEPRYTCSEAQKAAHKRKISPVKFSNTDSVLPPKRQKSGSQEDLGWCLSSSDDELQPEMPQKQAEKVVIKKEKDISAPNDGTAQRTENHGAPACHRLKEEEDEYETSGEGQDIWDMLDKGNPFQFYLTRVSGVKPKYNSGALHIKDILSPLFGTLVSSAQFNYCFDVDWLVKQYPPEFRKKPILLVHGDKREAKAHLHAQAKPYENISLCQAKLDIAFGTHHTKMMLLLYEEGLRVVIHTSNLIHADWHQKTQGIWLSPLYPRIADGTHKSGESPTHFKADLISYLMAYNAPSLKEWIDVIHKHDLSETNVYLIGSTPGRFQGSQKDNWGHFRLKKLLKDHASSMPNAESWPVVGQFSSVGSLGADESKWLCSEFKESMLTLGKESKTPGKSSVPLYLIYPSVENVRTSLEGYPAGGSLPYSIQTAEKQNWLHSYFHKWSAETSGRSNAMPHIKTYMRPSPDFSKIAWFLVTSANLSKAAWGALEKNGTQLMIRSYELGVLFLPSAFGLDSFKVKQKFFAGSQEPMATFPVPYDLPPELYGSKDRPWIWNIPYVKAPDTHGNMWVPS", "NP40-soluble protein abundance": "1 ± 0.069"},
      {"target": "UniProt Q9NUL3-3|Q9NUL3-8|A0A0A0MTD1|E7EPX0|E7EVJ4|F8VPI7|A0A0A0MTC5|E9PH62|Q9NUL3|Q9NUL3-2", "NP40-soluble protein abundance": "1.11 ± 0.15"},
      {"target": "UniProt Q9HCM7", "NP40-soluble protein abundance": "2.13 ± 0.52"},
      {"target": "DNAJC9 (UniProt Q8WXX5)", "sequence (Q8WXX5 whole entry)": "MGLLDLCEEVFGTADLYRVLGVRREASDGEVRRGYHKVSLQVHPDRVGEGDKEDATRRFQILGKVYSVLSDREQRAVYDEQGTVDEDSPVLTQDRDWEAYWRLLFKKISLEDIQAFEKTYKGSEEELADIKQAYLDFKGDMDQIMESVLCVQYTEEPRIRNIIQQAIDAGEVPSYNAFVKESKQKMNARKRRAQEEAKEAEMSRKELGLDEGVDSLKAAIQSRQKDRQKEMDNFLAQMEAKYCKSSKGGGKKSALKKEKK", "NP40-soluble protein abundance": "1.55 ± 0.057"},
      {"target": "UniProt Q9NVI7-2", "NP40-soluble protein abundance": "1.89 ± 0.29"},
      {"target": "UniProt Q96KB5|Q96KB5-2", "sequence (Q96KB5 whole entry)": "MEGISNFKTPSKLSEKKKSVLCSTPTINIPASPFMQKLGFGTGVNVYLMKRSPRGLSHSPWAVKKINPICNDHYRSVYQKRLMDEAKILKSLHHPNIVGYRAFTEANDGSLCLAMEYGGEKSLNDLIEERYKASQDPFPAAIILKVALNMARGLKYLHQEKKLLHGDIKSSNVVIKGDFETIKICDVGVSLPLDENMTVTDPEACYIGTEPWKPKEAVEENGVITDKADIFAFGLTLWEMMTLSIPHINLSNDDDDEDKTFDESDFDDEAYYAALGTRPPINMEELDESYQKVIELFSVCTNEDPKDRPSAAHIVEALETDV", "NP40-soluble protein abundance": "0.949 ± 0.083"}
    ]},
    {"compound": "Nc1ncnc2c1ncn2[C@@H]1O[C@H](COP(=O)(O)OP(=O)(O)OP(=O)(O)O)[C@@H](O)[C@H]1O [adenosine triphosphate]", "assay": "NP40-soluble protein abundance relative to vehicle (solubility fold change) (ratio); higher = more soluble protein in presence of ATP", "conditions": "concentration: 8mM", "how_it_was_run": "as §1", "values": [
      {"target": "ARGLU1 (UniProt Q9NWB6)", "NP40-soluble protein abundance": "2.33 ± 0.28"},
      {"target": "UniProt Q9NVR5", "NP40-soluble protein abundance": "1.01 ± 0.12"},
      {"target": "MRPL16 (UniProt Q9NX20)", "NP40-soluble protein abundance": "1.08 ± 0.18"},
      {"target": "ZNF48 (UniProt Q96MX3)", "NP40-soluble protein abundance": "1.34 ± 0.12"},
      {"target": "UniProt Q8WX93|Q8WX93-3|Q8WX93-4|Q8WX93-5|Q8WX93-8", "NP40-soluble protein abundance": "0.971 ± 0.044"},
      {"target": "UniProt Q9H6R4|Q9H6R4-4|A0A0A0MRW6|Q9H6R4-2", "NP40-soluble protein abundance": "1.39 ± 0.15"},
      {"target": "LUC7L (UniProt Q9NQ29)", "NP40-soluble protein abundance": "2.93 ± 0.17"},
      {"target": "EIF2AK4 (UniProt Q9P2K8)", "NP40-soluble protein abundance": "1.03 ± 0.056"},
      {"target": "UniProt Q9NUQ7|D6RA67", "NP40-soluble protein abundance": "1.08 ± 0.072"},
      {"target": "UniProt Q9UEY8|Q9UEY8-2", "NP40-soluble protein abundance": "0.99 ± 0.023"},
      {"target": "PNPLA2 (UniProt Q96AD5)", "NP40-soluble protein abundance": "0.994 ± 0.062"},
      {"target": "PECR (UniProt Q9BY49)", "NP40-soluble protein abundance": "1.02 ± 0.053"},
      {"target": "SENP8 (UniProt Q96LD8)", "NP40-soluble protein abundance": "0.911 ± 0.024"},
      {"target": "UniProt Q9BWW4|Q9BWW4-2|Q9BWW4-3", "NP40-soluble protein abundance": "0.956 ± 0.056"},
      {"target": "ARMC1 (UniProt Q9NVT9)", "NP40-soluble protein abundance": "0.881 ± 0.035"},
      {"target": "DDX23 (UniProt Q9BUQ8)", "NP40-soluble protein abundance": "1.69 ± 0.17"},
      {"target": "UniProt Q9H0S4|Q9H0S4-2", "NP40-soluble protein abundance": "1.79 ± 0.073"},
      {"target": "PGAM5 (UniProt Q96HS1)", "NP40-soluble protein abundance": "1.64 ± 0.089"},
      {"target": "UniProt Q9NUL5", "NP40-soluble protein abundance": "0.908 ± 0.025"},
      {"target": "RDH14 (UniProt Q9HBH5)", "NP40-soluble protein abundance": "1.05 ± 0.037"},
      {"target": "UniProt Q9UG63|Q9UG63-2", "NP40-soluble protein abundance": "2.16 ± 0.093"},
      {"target": "MECR (UniProt Q9BV79)", "NP40-soluble protein abundance": "0.94 ± 0.013"},
      {"target": "UniProt Q9BTT6", "NP40-soluble protein abundance": "0.961 ± 0.092"},
      {"target": "CCDC124 (UniProt Q96CT7)", "NP40-soluble protein abundance": "1.64 ± 0.1"},
      {"target": "FUT8 (UniProt Q9BYC5)", "NP40-soluble protein abundance": "1.04 ± 0.045"},
      {"target": "TDP1 (UniProt Q9NUW8)", "NP40-soluble protein abundance": "0.985 ± 0.049"},
      {"target": "UniProt Q9NUL3-3|Q9NUL3-8|A0A0A0MTD1|E7EPX0|E7EVJ4|F8VPI7|A0A0A0MTC5|E9PH62|Q9NUL3|Q9NUL3-2", "NP40-soluble protein abundance": "1.16 ± 0.099"},
      {"target": "UniProt Q9HCM7", "NP40-soluble protein abundance": "2.62 ± 0.69"},
      {"target": "DNAJC9 (UniProt Q8WXX5)", "NP40-soluble protein abundance": "1.73 ± 0.12"},
      {"target": "UniProt Q9NVI7-2", "NP40-soluble protein abundance": "2.2 ± 0.2"},
      {"target": "UniProt Q96KB5|Q96KB5-2", "NP40-soluble protein abundance": "0.958 ± 0.042"}
    ]},
    {"compound": "Nc1ncnc2c1ncn2[C@@H]1O[C@H](COP(=O)(O)OP(=O)(O)OP(=O)(O)O)[C@@H](O)[C@H]1O [adenosine triphosphate]", "assay": "NP40-soluble protein abundance relative to vehicle (solubility fold change) (ratio); higher = more soluble protein in presence of ATP", "conditions": "concentration: 10mM", "how_it_was_run": "as §1", "values": [
      {"target": "ARGLU1 (UniProt Q9NWB6)", "NP40-soluble protein abundance": "2.44 ± 0.27"},
      {"target": "UniProt Q9NVR5", "NP40-soluble protein abundance": "0.967 ± 0.044"},
      {"target": "MRPL16 (UniProt Q9NX20)", "NP40-soluble protein abundance": "0.981 ± 0.14"},
      {"target": "ZNF48 (UniProt Q96MX3)", "NP40-soluble protein abundance": "1.4 ± 0.12"},
      {"target": "UniProt Q8WX93|Q8WX93-3|Q8WX93-4|Q8WX93-5|Q8WX93-8", "NP40-soluble protein abundance": "0.986 ± 0.036"},
      {"target": "UniProt Q9H6R4|Q9H6R4-4|A0A0A0MRW6|Q9H6R4-2", "NP40-soluble protein abundance": "1.72 ± 0.15"},
      {"target": "LUC7L (UniProt Q9NQ29)", "NP40-soluble protein abundance": "3.11 ± 0.15"},
      {"target": "EIF2AK4 (UniProt Q9P2K8)", "NP40-soluble protein abundance": "1.03 ± 0.082"},
      {"target": "UniProt Q9NUQ7|D6RA67", "NP40-soluble protein abundance": "1.02 ± 0.091"},
      {"target": "UniProt Q9UEY8|Q9UEY8-2", "NP40-soluble protein abundance": "1.004 ± 0.0086"},
      {"target": "PNPLA2 (UniProt Q96AD5)", "NP40-soluble protein abundance": "1.06 ± 0.1"},
      {"target": "PECR (UniProt Q9BY49)", "NP40-soluble protein abundance": "1.05 ± 0.033"},
      {"target": "SENP8 (UniProt Q96LD8)", "NP40-soluble protein abundance": "0.932 ± 0.023"},
      {"target": "UniProt Q9BWW4|Q9BWW4-2|Q9BWW4-3", "NP40-soluble protein abundance": "0.906 ± 0.1"},
      {"target": "ARMC1 (UniProt Q9NVT9)", "NP40-soluble protein abundance": "0.908 ± 0.029"},
      {"target": "DDX23 (UniProt Q9BUQ8)", "NP40-soluble protein abundance": "1.81 ± 0.2"},
      {"target": "UniProt Q9H0S4|Q9H0S4-2", "NP40-soluble protein abundance": "1.99 ± 0.11"},
      {"target": "PGAM5 (UniProt Q96HS1)", "NP40-soluble protein abundance": "1.72 ± 0.11"},
      {"target": "UniProt Q9NUL5", "NP40-soluble protein abundance": "0.924 ± 0.035"},
      {"target": "RDH14 (UniProt Q9HBH5)", "NP40-soluble protein abundance": "1.01 ± 0.035"},
      {"target": "UniProt Q9UG63|Q9UG63-2", "NP40-soluble protein abundance": "2.59 ± 0.25"},
      {"target": "MECR (UniProt Q9BV79)", "NP40-soluble protein abundance": "0.92 ± 0.012"},
      {"target": "UniProt Q9BTT6", "NP40-soluble protein abundance": "0.922 ± 0.045"},
      {"target": "CCDC124 (UniProt Q96CT7)", "NP40-soluble protein abundance": "1.96 ± 0.36"},
      {"target": "FUT8 (UniProt Q9BYC5)", "NP40-soluble protein abundance": "1.01 ± 0.039"},
      {"target": "TDP1 (UniProt Q9NUW8)", "NP40-soluble protein abundance": "1.01 ± 0.062"},
      {"target": "UniProt Q9NUL3-3|Q9NUL3-8|A0A0A0MTD1|E7EPX0|E7EVJ4|F8VPI7|A0A0A0MTC5|E9PH62|Q9NUL3|Q9NUL3-2", "NP40-soluble protein abundance": "1.3 ± 0.11"},
      {"target": "UniProt Q9HCM7", "NP40-soluble protein abundance": "2.78 ± 0.79"},
      {"target": "DNAJC9 (UniProt Q8WXX5)", "NP40-soluble protein abundance": "1.76 ± 0.1"},
      {"target": "UniProt Q9NVI7-2", "NP40-soluble protein abundance": "2.35 ± 0.26"},
      {"target": "UniProt Q96KB5|Q96KB5-2", "NP40-soluble protein abundance": "0.965 ± 0.039"}
    ]}
  ]
}
